For 62 molecules, survival results are on record in PubChem BioAssay AID463173 (ICCB-Longwood Screening Facility, Harvard Medical School, 2010).

Hit rate of the full screen: of about 52,000 compounds, about 1,700 (3.3%) were called active. For the sample, actives were picked, then their nearest neighbours and some compounds at random. Values without a mark were called inactive. Rule as the data show it: active = survival mostly below about 52% (no sharp cut-off); inactive = mostly above about 56%.

For the test, the system named is Wild type. Nature of the test: growth inhibition of S. aureus wild type versus tarO mutant, primary screen, teichoic acid synthesis inhibitors, RN4220, OD600 (AID 463173). To be noted: S. aureus RN4220 wild type/DeltatarO growth, OD600, 18 h, hits give low values, screened at 18.75 µg/mL (by protocol).
For `CC1=C(c2ccc(C)cc2)S(=O)(=O)N(Cc2ccc(C(=O)Nc3ccccc3C)cc2)C1=O`, the survival is 78%.

For the molecule `COc1ccc(-c2nc3cc(C(C)C)ccc3o2)cc1NC(=O)COc1ccc(C)cc1C`, the survival was 59%.

For the molecule `Cc1ccccc1C(=O)Nc1cccc(OCc2cc(=O)n3cccc(C)c3n2)c1`, the survival is 90%.

`COc1cccc(CNC(=O)c2cc(S(=O)(=O)N3CCCCCC3)cn2C)c1`: the survival was 85%.

As for `CCN(CC)CCNC(=O)c1ccc2c(=O)n3nc(Nc4cccc(Cl)c4C)sc3nc2c1`, the survival is 153%.

For the molecule `O=C1N/C(=N\S(=O)(=O)Cc2ccccc2)S/C1=C\c1ccco1`, the survival was 106%.

With `NCC1OCCc2ccccc21` (configuration not stated), the survival was 114%.

For `COc1ccc(-c2nn(C)c3sc(C(=O)NCCN(C)C)cc23)cc1OC`, the survival is 82%.

Regarding `Cc1ccc2oc(=O)c3cc(C(=O)Nc4ccc(F)cc4F)sc3c2c1`, the survival is 80%.

`COc1cccc2sc(N(Cc3cccnc3)C(=O)Cc3ccccc3)nc12`: the survival is 89%.

As for `Clc1cccc(CSc2nnc(C3CCNCC3)o2)c1`, the survival was 109%.

Take `Cc1c(CNC2CCCCCC2)c(C(=O)O)c(C)n1Cc1ccc(F)cc1`: the survival was 98%.

Consider `CN(Cc1ccccc1)S(=O)(=O)c1ccc(F)c(C(=O)Nc2cccc(Cl)c2Cl)c1`, for which the survival is 159%.

With `Cc1cccc(-c2nc(SCC(=O)NCC3CCCO3)c3c(=O)n(C)c(=O)n(C)c3n2)c1` (configuration not stated), the survival was 128%.

`Cc1ccc2oc(=O)n(CCNC(=O)Nc3ccccc3Cl)c2c1`: the survival is 90%.

Regarding `COc1ccccc1CNC(=O)CCS(=O)(=O)c1ccc2c(c1)CC(C)N2C(=O)C1CC1` (configuration not stated), the survival is 0% (active).

With `COc1ccccc1OCC(=O)N1CCC(c2nc3ccccc3o2)CC1`, the survival is -12% (active).

Turning to `COc1ccc(F)cc1S(=O)(=O)NCC(c1ccco1)S(=O)(=O)c1cccs1` (configuration not stated), the survival was 81%.

In the case of `COc1cccc(-c2nc(SCc3cc(=O)c4ccc(C)c(C)c4[nH]3)n[nH]2)c1`, the survival was 97%.

`CCOc1ccccc1NC(=O)c1cc2ccc3cccnc3c2[nH]1`: the survival is 10% (active).

For the molecule `COc1ccc(S(=O)(=O)c2cnc3cc(OC)c(OC)cc3c2N2CCCC(C)C2)cc1` (configuration not stated), the survival was 84%.

As for `Cc1ccc(-c2nn3c(-c4ccccc4C)nnc3c3ccccc23)cc1`, the survival was 51%.

On to `Cc1ccc(OCC(=O)Nc2nnc(SCc3cc(=O)n4cccc(C)c4n3)s2)cc1`, for which the survival was 64%.

In the case of `Cc1ccc2c(c1)C(C)(c1ccccc1)CC(C)(C)N2C(=O)c1ccc(F)cc1` (configuration not stated), the survival was -2% (active).

Consider `COc1cccc(-c2cn3ncsc3n2)c1`, for which the survival is 80%.

Regarding `COc1ccc(CCNC(=O)C(=O)NCC(c2ccc3c(c2)OCO3)N2CCOCC2)cc1` (configuration not stated), the survival was 0% (active).

Turning to `COc1ccc(OC)c(NC(=O)N2c3ccccc3Sc3ccccc32)c1`, the survival is 19%.

Regarding `CC1CCN(CC(=O)N2CCN(c3ccccc3)CC2)CC1`, the survival is 106%.

Consider `CCOc1ccccc1Nc1sc(C(=O)c2ccc(Cl)cc2)c(N)c1S(=O)(=O)c1ccccc1`, for which the survival is 19%.

Regarding `CN(C(=O)CSc1cn(CC(=O)N2CCCC2)c2ccccc12)c1ccccc1`, the survival was 83%.

Take `Clc1ccc(N2CCN(c3ncnc4c3nc3n4CCCC3)CC2)cc1`: the survival was 73%.

For the molecule `CC1(C)CC(=O)c2cc(C(=O)Nc3ccc(Br)cc3)c(=O)n(-c3ccc(Cl)cc3)c2C1`, the survival was 74%.

Regarding `CC1CCCCN1C(=O)CSc1c2c(nc3cc(Cl)ccc13)CCCC2` (configuration not stated), the survival was -1% (active).

As for `Cc1ccn2c(Nc3ccccc3C)c(-c3ccccn3)nc2c1`, the survival was 24% (active).

In the case of `CCCCNC(=O)C(CC)Sc1nc2ccccc2c(=O)n1CCc1ccc(OC)c(OC)c1` (configuration not stated), the survival was 127%.

Take `COc1ccccc1C(=O)Nc1c(C(=O)NC(C)(C)C)oc2ccccc12`: the survival is 80%.

In the case of `CCc1ccc(CNC(=O)c2c(C)oc3ncnc(N4CCOCC4)c23)cc1`, the survival is 133%.

Consider `COc1ccc(CNC(=O)CSc2n[nH]c(-c3ccc(OC)cc3)n2)cc1`, for which the survival was -6% (active).

With `CCOc1cccc2sc(NC(=O)c3ccc(S(=O)(=O)N4CCCCC4)cc3)nc12`, the survival was 75%.

With `COc1ccccc1NC(=O)Cn1nnc(C(=O)Nc2ccccc2Br)c1N`, the survival is 85%.

Regarding `CCOc1ccc(NC(=O)N2CCC(CN3CCc4ccccc4C3)CC2)cc1`, the survival is -3% (active).

For the molecule `Cc1ccc2c(c1C)NC(=O)CC2c1ccc(Cl)cc1Cl` (configuration not stated), the survival was 1% (active).

As for `Cc1ccc(CNC(=O)C2CCN(S(=O)(=O)N3CCC(C)CC3)CC2)cc1`, the survival was 77%.

Regarding `COc1cccc(CNC(=O)c2ccc3c(c2)N(C)C(=O)C2CCCCN32)c1` (configuration not stated), the survival was 68%.

As for `Cc1ccc(Cl)cc1N1CCN(C(=O)c2cn(C3CCCCC3)c(=O)c3c2c2ccccc2n3C)CC1`, the survival is 76%.

Consider `CC1=C(C(=O)Nc2ccc(C)cc2C)C(c2cccs2)n2nc(SCc3cccc(C)c3)nc2N1` (configuration not stated), for which the survival was 126%.

Consider `COc1cccc(NC(c2nnc(-c3ccccc3)o2)c2ccc(F)cc2Cl)c1` (configuration not stated), for which the survival was 56%.

Regarding `Cc1ccc(C)c(N2CCN(C(=O)C3CCCN(Cc4nc(-c5cccc(Cl)c5)oc4C)C3)CC2)c1` (configuration not stated), the survival is 81%.

For `Cc1c(Cl)cccc1NC(=O)CCOc1ccccc1`, the survival was 145%.

`CCCCN(C)CCNC(=O)c1cc(-c2ccc(Cl)s2)nc2ccccc12`: the survival was 82%.

Consider `COc1ccc(CNS(=O)(=O)c2ccc(-c3cc(C(F)(F)F)on3)s2)cc1OC`, for which the survival was 133%.

Turning to `O=C(NC1CCCCC1)c1cccnc1Nc1ccccc1F`, the survival was 113%.

Consider `O=S(=O)(NCc1ccc(F)cc1)c1ccc2[nH]c3c(c2c1)CCCC3`, for which the survival is -3% (active).

With `COc1cccc(-c2cc(C(F)(F)F)nc(NCc3ccc(F)cc3)n2)c1`, the survival was 0% (active).

As for `COc1ccc(-c2nc3sc(CCNS(=O)(=O)c4c(C)cc(C)cc4C)c(C)n3n2)cc1`, the survival is -3% (active).

In the case of `Nc1nc2nc(-c3ccc(Cl)cc3)cc(C(F)(F)F)n2n1`, the survival was 144%.

Turning to `CNC(=O)CSc1ncnc2sc3c(c12)CCCC3`, the survival was 104%.

For `Cc1ccc(CNC(=O)CCCCCn2c(=O)c3sccc3n(CC(=O)N(C)c3ccccc3)c2=O)cc1`, the survival was 83%.

On to `O=S(=O)(NCc1nc2cccnc2n1Cc1ccccc1Cl)c1ccc(F)c(Cl)c1`, for which the survival was 76%.

On to `Cc1cccn2c(=O)c(C(=O)N3CCN(c4ccc(Cl)cc4)CC3)cnc12`, for which the survival was 87%.

In the case of `CC(C)N(Cc1nc(-c2ccc(Cl)cc2)no1)C(=O)c1ccco1`, the survival is 76%.

`O=c1[nH]c2ccc(N=Cc3ccccc3C(F)(F)F)cc2[nH]1`: the survival was 116%.
